Where “and” joins values, the source holds several entries; their conditions need not be identical. Equal entries are not always repeated. Inconclusive results are not listed. Calls of active or inactive are those of the source. Calls follow the shape of the dose curve; as a rule, active = well fitted inhibition curve with a large enough effect; inconclusive = small, poorly fitted or top-dose-only effect; inactive = flat fitted curve, though single readings scatter.
Key:
[1] = qHTS profiling for inhibitors of Plasmodium falciparum proliferation (AID 504749);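 also: 0% = DMSO vehicle and full inhibition = artemisinin control; nearly all actives have a fitted effect of over 60% in size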; conditions: P. falciparum in erythrocytes, SYBR Green DNA, 72 h
Procedure, shortened: (§1)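 Fluorescence of SYBR Green-bound parasite DNA, read at 485/535 nm, served as the growth measure. Infected erythrocytes were cultured with compound 72 h; artemisinin (0.29 uM) and DMSO wells defined the normalization range.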

3D7 = assay: as above; conditions: P. falciparum in erythrocytes, SYBR Green DNA, 72 h; series mostly up to 28.7 µM
Procedure, shortened: as §1

7G8 = assay: as above; conditions: P. falciparum in erythrocytes, SYBR Green DNA, 72 h; series mostly up to 28.7 µM
Procedure, shortened: as §1

AA1029 = assay: as above; conditions: P. falciparum in erythrocytes, SYBR Green DNA, 72 h; series mostly up to 28.7 µM
Procedure, shortened: as §1

AS120 = assay: as above; conditions: P. falciparum in erythrocytes, SYBR Green DNA, 72 h; series mostly up to 28.7 µM
Procedure, shortened: as §1

ATS189 = assay: as above; conditions: P. falciparum in erythrocytes, SYBR Green DNA, 72 h; series mostly up to 28.7 µM
Procedure, shortened: as §1

ATS95 = assay: as above; conditions: P. falciparum in erythrocytes, SYBR Green DNA, 72 h; series mostly up to 28.7 µM
Procedure, shortened: as §1

C2A = assay: as above; conditions: P. falciparum in erythrocytes, SYBR Green DNA, 72 h; series mostly up to 28.7 µM
Procedure, shortened: as §1

[2] = at 28.7 µM (top of the series), parasite line A
[3] = at 28.7 µM (top of the series), parasite line B
[4] = at 12.8 µM (top of the series), parasite line A
[5] = at 12.8 µM (top of the series), parasite line B

O=C(O)[C@@H]1CSCN1
inactive: activity, negative = inhibition [1, 2] 8.72% | activity, negative = inhibition [1, 3] -0.798% | Potency (3D7) | Potency (7G8) | Potency (AA1029) | Potency (AS120) | Potency (ATS189) | Potency (ATS95) | Potency (C2A)

OCC(O)CN1CCN(c2ccccc2)CC1 (stereo not drawn)
inactive: activity, negative = inhibition [1, 2] 5.92% | activity, negative = inhibition [1, 3] 10.4% | Potency (3D7) | Potency (7G8) | Potency (AA1029) | Potency (AS120) | Potency (ATS189) | Potency (ATS95) | Potency (C2A)

Cc1cc(CC(=O)O)n(C)c1C(=O)c1ccc(Cl)cc1
inactive: activity, negative = inhibition [1, 2] -8.03% and -6.63% | activity, negative = inhibition [1, 3] -3.67% and -0.286% | Potency (3D7) | Potency (7G8) | Potency (AA1029) | Potency (AS120) | Potency (ATS189) | Potency (ATS95) | Potency (C2A)

Cc1cccc(Nc2cc(Cl)nc(SCC(=O)O)n2)c1C
inactive: activity, negative = inhibition [1, 2] 11.5% | activity, negative = inhibition [1, 3] 13.9% | Potency (3D7) | Potency (7G8) | Potency (AA1029) | Potency (AS120) | Potency (ATS189) | Potency (ATS95) | Potency (C2A)

CC(=O)NC(Cc1ccccc1)C(=O)O (stereo not drawn)
inactive: activity, negative = inhibition [1, 2] 3.68% | activity, negative = inhibition [1, 3] 2.97% | Potency (3D7) | Potency (7G8) | Potency (AA1029) | Potency (AS120) | Potency (ATS189) | Potency (ATS95) | Potency (C2A)

NCCNCCNCCNCCN
inactive: activity, negative = inhibition [1, 2] 12.5% | activity, negative = inhibition [1, 3] -2.06% | Potency (3D7) | Potency (7G8) | Potency (AA1029) | Potency (AS120) | Potency (ATS189) | Potency (ATS95) | Potency (C2A)

Oc1cn2c(n1)Nc1ccc(Cl)c(Cl)c1C2
inactive: activity, negative = inhibition [1, 2] 7.35% | activity, negative = inhibition [1, 3] -8.41% | Potency (3D7) | Potency (7G8) | Potency (AA1029) | Potency (AS120) | Potency (ATS189) | Potency (ATS95) | Potency (C2A)

CCn1cc(C(=O)O)c(=O)c2cnc(N3CCNCC3)nc21
inactive: activity, negative = inhibition [1, 4] 7.13% | activity, negative = inhibition [1, 5] -22.6% | Potency (3D7) | Potency (7G8) | Potency (AA1029) | Potency (AS120) | Potency (ATS189) | Potency (ATS95) | Potency (C2A)

Cc1cccc(C)c1NC(=O)CN(CC(=O)O)CC(=O)O
inactive: activity, negative = inhibition [1, 2] 13.4% | activity, negative = inhibition [1, 3] 2.17% | Potency (3D7) | Potency (7G8) | Potency (AA1029) | Potency (AS120) | Potency (ATS189) | Potency (ATS95) | Potency (C2A)

C#CCN(C)Cc1ccccc1
inactive: activity, negative = inhibition [1, 4] 7.21% | activity, negative = inhibition [1, 5] -0.897% | Potency (3D7) | Potency (7G8) | Potency (AA1029) | Potency (AS120) | Potency (ATS189) | Potency (ATS95) | Potency (C2A)

CCCOC(=O)c1ccccc1
inactive: activity, negative = inhibition [1, 2] -2.05% | activity, negative = inhibition [1, 3] 2.76% | Potency (3D7) | Potency (7G8) | Potency (AA1029) | Potency (AS120) | Potency (ATS189) | Potency (ATS95) | Potency (C2A)

CCOc1ccc2ccccc2c1C(=O)N[C@@H]1C(=O)N2[C@@H]1SC(C)(C)[C@@H]2C(=O)O
inactive: activity, negative = inhibition [1, 4] 11.5% | activity, negative = inhibition [1, 5] -19.5% | Potency (3D7) | Potency (7G8) | Potency (AA1029) | Potency (AS120) | Potency (ATS189) | Potency (ATS95) | Potency (C2A)

NS(=O)(=O)c1cc2c(cc1Cl)NC(CSCc1ccccc1)=NS2(=O)=O
inactive: activity, negative = inhibition [1, 4] 2.74% | activity, negative = inhibition [1, 5] 12.8% | Potency (3D7) | Potency (7G8) | Potency (AA1029) | Potency (AS120) | Potency (ATS189) | Potency (ATS95) | Potency (C2A)

CC1(C)CO[C@@H](CC(=O)O)CN1
inactive: activity, negative = inhibition [1, 2] 1.48% | activity, negative = inhibition [1, 3] 5.08% | Potency (3D7) | Potency (7G8) | Potency (AA1029) | Potency (AS120) | Potency (ATS189) | Potency (ATS95) | Potency (C2A)

O=C(CCCN1CCN(c2ccccn2)CC1)c1ccc(F)cc1
inactive: activity, negative = inhibition [1, 2] -3.57% | activity, negative = inhibition [1, 3] 15.4% | Potency (3D7) | Potency (7G8) | Potency (AA1029) | Potency (AS120) | Potency (ATS189) | Potency (ATS95) | Potency (C2A)

Nc1ccc(S(=O)(=O)Nc2nccs2)cc1
inactive: activity, negative = inhibition [1, 2] 1.04% | activity, negative = inhibition [1, 3] -2.23% | Potency (3D7) | Potency (7G8) | Potency (AA1029) | Potency (AS120) | Potency (ATS189) | Potency (ATS95) | Potency (C2A)

O=C(O)CN1C(=O)c2cccc3cccc(c23)C1=O
inactive: activity, negative = inhibition [1, 2] -2.87% | activity, negative = inhibition [1, 3] 1.81% | Potency (3D7) | Potency (7G8) | Potency (AA1029) | Potency (AS120) | Potency (ATS189) | Potency (ATS95) | Potency (C2A)

C=Cc1c(C)c2cc3[nH]c(cc4nc(cc5nc(cc1[nH]2)C(C)=C5CCC(=O)O)C(CCC(=O)O)=C4C)c(C)c3C=C
inactive: activity, negative = inhibition [1, 2] -6.02% | activity, negative = inhibition [1, 3] 6.67% | Potency (3D7) | Potency (7G8) | Potency (AA1029) | Potency (AS120) | Potency (ATS189) | Potency (ATS95) | Potency (C2A)

CCCCN(CCCC)CCCOC(=O)c1ccc(N)cc1
inactive: activity, negative = inhibition [1, 4] -10.5% | activity, negative = inhibition [1, 5] 3.88% | Potency (3D7) | Potency (7G8) | Potency (AA1029) | Potency (AS120) | Potency (ATS189) | Potency (ATS95) | Potency (C2A)

COc1ccc(S(=O)(=O)Nc2nnc(CC(C)C)s2)cc1
inactive: activity, negative = inhibition [1, 2] 3.77% and -5.99% | activity, negative = inhibition [1, 3] 15.9% and -5.44% | Potency (3D7) | Potency (7G8) | Potency (AA1029) | Potency (AS120) | Potency (ATS189) | Potency (ATS95) | Potency (C2A)

CCCCOc1cc(C(=O)OCCN(CC)CC)ccc1N
inactive: activity, negative = inhibition [1, 4] 8.11% | activity, negative = inhibition [1, 5] 4.89% | Potency (3D7) | Potency (7G8) | Potency (AA1029) | Potency (AS120) | Potency (ATS189) | Potency (C2A)

Source: PubChem BioAssay (NCATS)
